Source: PubChem BioAssay (Sanford-Burnham Center for Chemical Genomics)
SENP7 block: inhibitors of human SENP7 protease. 330,000 compounds, 1.5% hits. recombinant SENP7, Z-RLRGG-aminoluciferin luminescence, 40 min. inhibition, % at 5 µM;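 active means inhibition above about 50% at the single test dose, limit read from the data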;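 further: plate controls were DMSO with enzyme for no effect and no enzyme buffer wells for full effect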
Target sequence (Q9BQF6 706-1050 limits assumed): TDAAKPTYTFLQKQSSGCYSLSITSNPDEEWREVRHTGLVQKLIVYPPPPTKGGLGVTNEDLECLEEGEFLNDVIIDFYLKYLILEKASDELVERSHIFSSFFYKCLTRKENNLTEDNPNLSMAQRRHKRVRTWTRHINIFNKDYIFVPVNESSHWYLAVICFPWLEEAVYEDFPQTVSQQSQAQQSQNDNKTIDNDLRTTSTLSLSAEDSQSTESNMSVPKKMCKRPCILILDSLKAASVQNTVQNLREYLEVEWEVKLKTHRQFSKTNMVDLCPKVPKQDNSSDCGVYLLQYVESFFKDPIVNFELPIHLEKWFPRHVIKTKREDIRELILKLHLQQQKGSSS
SENP8 block-1: inhibitors of human SENP8 protease; inhibition, % at 10 µM; Q96LD8; purified SENP8, Z-RLRGG-aminoluciferin cleavage, luminescence; AID 2540; 330,000 compounds, 1.2% hits; in the data active means inhibition above about 50%
Target sequence (Q96LD8 whole entry, looked up): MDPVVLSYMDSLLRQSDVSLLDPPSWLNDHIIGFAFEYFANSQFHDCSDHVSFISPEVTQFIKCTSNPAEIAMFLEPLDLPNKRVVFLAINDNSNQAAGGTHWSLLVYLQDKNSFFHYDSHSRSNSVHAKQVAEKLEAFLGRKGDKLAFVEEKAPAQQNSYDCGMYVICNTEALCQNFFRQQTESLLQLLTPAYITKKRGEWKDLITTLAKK
PPC-1+TRAIL kill: kills PPC-1 cancer cells in the presence of TRAIL | PPC-1 cells + TRAIL, ATPLite viability luminescence | cell killing (% activity), % at 4 µM or 5 µM | 220,000 compounds, 0.41% hits;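 active means cell killing above 50% in the first pass at 4 µM, then a duplicate retest at 5 µM averaging 50% or more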;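 further: plate controls were cells with TRAIL plus DMSO for no effect and medium-only wells lacking cells for full effect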
SENP6 inh: SENP6 protease inhibition. Q9GZR1. Recombinant SENP6 catalytic domain, aminoluciferin luminescence. inhibition, % at 10 µM. 330,000 compounds, 1.8% hits. AID 2599;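 active means inhibition above about 50% at the single tested dose, limit read from the data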;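 further: plate controls were DMSO wells with enzyme for no effect and DMSO wells lacking enzyme for full effect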
SENP8 block-2: blocks human SENP8 cleavage of Nedd8 substrate; Q96LD8; inhibition, % at 20 µM; 360,000 compounds, 0.64% hits; recombinant SENP8, Nedd8 substrate fluorescence; in the data active means inhibition mostly above about 40%, no sharp cut-off; inactive means mostly below about 27%
C8 TRAIL sens: sensitizes caspase-8 expressing cells to TRAIL; NB7+C8 cells + TRAIL, ATPlite viability luminescence; AID 624354; inhibition (viability loss, TRAIL sensitization), % at 10 µM; 360,000 compounds, 1% hits;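 active means compounds causing at least 50% loss of cell viability in the single-dose screen, relative to plate controls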
PPC-1 tox: kills PPC-1 cells | shares compounds with PPC-1+TRAIL kill | 1,200 compounds, 50% hits | PPC-1 viability, ATPlite luminescence, overnight | cytotoxicity, % at 5 µM;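 active means reconfirmed compounds whose average cytotoxicity reaches 50% or more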;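 further: 0% = DMSO-treated cells and 100% = wells holding medium but no cells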
SENP8 confirm: confirmation of human SENP8 protease inhibitors | Recombinant SENP8, Z-RLRGG-aminoluciferin luminescence, 60 min | inhibition, % at 12.5 µM | 6,200 compounds, 40% hits | shares compounds with SENP7 block;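 active means mean inhibition across replicates above about 50%, limit read from the data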
SENP6 confirm: human SENP6 inhibition, confirmed | shares compounds with SENP7 block | recombinant SENP6, Z-RLRGG-aminoluciferin luminescence | inhibition, % at 12.5 µM | 6,200 compounds, 58% hits
SENP7 conf: human SENP7 inhibition, confirmed; shares compounds with SENP7 block; recombinant SENP7, Z-RLRGG-aminoluciferin luminescence, 40 min; inhibition, % at 12.5 µM; 6,200 compounds, 69% hits
Casp3 SENP sel: selectivity test for SENP inhibitors: human caspase-3 inhibition | shares compounds with SENP7 block | purified caspase-3, Z-DEVD-aminoluciferin luminescence, 60 min | inhibition, % at 12.5 µM | 6,200 compounds, 60% hits;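 active means mean inhibition above about 50%, limit read from the data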;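 further: plate controls were enzyme with DMSO for no effect and wells without caspase-3 for full effect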
Luc interf: luminescence interference (SENP counter-screen) | inhibition, % at 12.5 µM | shares compounds with SENP7 block | 6,200 compounds, 39% hits | AID 488919 | Pre-incubated SENP8/Z-RLRGG-aminoluciferin, luciferase luminescence interference;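 active means mean inhibition above about 50% when retested at one dose, limit read from the data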;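 further: plate controls were DMSO wells with completed reaction for no effect and substrate without enzyme for full effect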
The depositor's hits bear a star; nt = not tested or not shown. Shown are actives, neighbours in structure and some others; about 3% of the full set was active somewhere.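 How the source made its calls, unless noted: active means mean inhibition above about 50% in the one-dose retest (limit read from the data); inactive means the rest.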

SMILES | SENP7 block | SENP8 block-1 | PPC-1+TRAIL kill | SENP6 inh | SENP8 block-2 | C8 TRAIL sens | PPC-1 tox | SENP8 confirm | SENP6 confirm | SENP7 conf | Casp3 SENP sel | Luc interf
CCCCCCN1C=CC(=C2C(=O)c3ccccc3C2=O)C=C1 | 76* | 85* | 81* | 87* | 17 | 92* | 80* | 2 | 2 | -4 | -5 | -2
Clc1ccccc1/C=C/c1nc(-c2ccccn2)no1 | 100* | 95* | 71* | 96* | 14 | 69* | 67* | 99* | 100* | 103* | 98* | 74*
CN(c1ccccc1)S(=O)(=O)c1cccc(NC(=O)c2cc3ccccc3oc2=O)c1 | 6 | 3 | 2 | 12 | -20 | -11 | nt | nt | nt | nt | nt | nt
COc1ccc(S(=O)(=O)N2CCOCC2)cc1NC(=O)c1cc2ccccc2o1 | 1 | 1 | nt | -1 | -36 | -8 | nt | nt | nt | nt | nt | nt
Cc1cccc(C)c1-n1nnnc1C(c1cc2ccccc2o1)N1CCN(C/C=C/c2ccccc2)CC1 (configuration not stated) | nt | nt | nt | nt | 25 | 13 | nt | nt | nt | nt | nt | nt
CC1=NN(c2ccc(C)cc2)C(=O)/C1=C\c1ccc(Br)s1 | 22 | 2 | 29 | 12 | 9 | 4 | nt | nt | nt | nt | nt | nt
C/C(=N\NC(=O)c1ccccc1O)c1cccs1 | 61* | 18 | 58* | 1 | -36 | 70* | 54* | 50* | 45 | 78* | 85* | 58*
COCCn1nnnc1C(c1cc2ccc(OC)cc2[nH]c1=O)N1CCN(C2CCCCC2)CC1 (configuration not stated) | 1 | 1 | -20 | 9 | -115 | 2 | 0 | nt | nt | nt | nt | nt
Nc1nc(Nc2cccc(F)c2)nc2ccccc12 | 90* | 88* | 28 | 96* | -319 | 27 | 29 | 96* | 96* | 102* | 91* | 96*
CC(=O)N1CCOc2ccc(S(=O)(=O)N(C)c3cccc(C)c3)cc21 | 1 | 0 | nt | 5 | 10 | 8 | nt | nt | nt | nt | nt | nt
c1ccc(-c2noc(-c3ccc4c(c3)OCO4)n2)nc1 | -1 | 98* | 87* | 98* | -26 | 85* | 88* | -26 | 97* | 103* | 98* | 5
Cc1ccccc1-c1nc(-c2ccc(NC(=O)c3ccc(Br)o3)cc2)no1 | 2 | 13 | -15 | 28 | -6 | -7 | nt | nt | nt | nt | nt | nt
CCc1ccc(/C=N/NC(=O)c2ccccn2)cc1 | 83* | 79* | 72* | 83* | -3 | 82* | 71* | 87* | 87* | 98* | 94* | 86*
CC(=O)c1ccc(N=Nc2ccc(N)cc2)cc1 | 78* | 49 | 54* | 75* | 46* | 83* | 55* | 60* | 62* | 88* | 62* | 12
CCOc1ccc(C(=O)Nc2cccc(C)n2)cc1 | 91* | 80* | 51* | 87* | 19 | 57* | 52* | -9 | 83* | 98* | 94* | 87*
O=C(c1ccccc1)n1c(=S)nc2ccccn21 | 90* | 70* | 72* | 78* | 2 | 84* | 74* | 2 | 74* | 93* | 57* | 15
Cc1ccc(S(=O)(=O)N2CCN(C(=O)n3ccnc3)CC2)cc1 | -5 | -12 | nt | 2 | 17 | -6 | nt | nt | nt | nt | nt | nt
CCOC(=O)CSc1ncnc2c1cnn2-c1ccc(C)cc1 | 18 | 34 | 28 | 12 | -26 | 6 | 22 | nt | nt | nt | nt | nt
COc1ccc(C(=O)N=c2nc3ccccn3s2)cc1 | 98* | 90* | 90* | 95* | 22 | 91* | 90* | 88* | 91* | 96* | 82* | 36
CCCn1c(N)c(C(=O)CSc2nnc(Cc3ccccc3)o2)c(=O)n(C)c1=O | -1 | 4 | 13 | -1 | -6 | 4 | 8 | nt | nt | nt | nt | nt
CCS(=O)(=O)c1ccc(O)c(NC(=O)CC2(CC(=O)O)CCCC2)c1 | -2 | 1 | -2 | 8 | 13 | -5 | nt | nt | nt | nt | nt | nt
COc1ccc(CNC(=S)Nc2ccccc2-c2ccccc2)cc1 | 4 | 0 | 6 | -1 | 11 | 17 | nt | nt | nt | nt | nt | nt
Cc1cccc(C(=O)n2c(=S)nc3ccccn32)c1 | 90* | 46 | 70* | 91* | 3 | 74* | 70* | 77* | 82* | 92* | 69* | 56*
CCC(=O)Nc1cc2nn(-c3ccc(OC)cc3)nc2cc1C | 57* | -15 | 58* | -15 | -299 | 59* | 49 | 11 | 10 | 15 | 10 | 3
C[C@@H](CO)NC(=O)c1ccc2c3n(nc2c1)-c1ccccc1CO3 | 37 | 49 | 89* | 57* | -221 | 91* | 91* | 65* | 66* | 92* | 91* | 70*
SMILES | SENP7 block | SENP8 block-1 | PPC-1+TRAIL kill | SENP6 inh | SENP8 block-2 | C8 TRAIL sens | PPC-1 tox | SENP8 confirm | SENP6 confirm | SENP7 conf | Casp3 SENP sel | Luc interf
CCCC(=O)N1CCCC1(C)C(=O)Nc1ccc(-n2cncn2)cc1 (configuration not stated) | nt | nt | nt | nt | 3 | -2 | nt | nt | nt | nt | nt | nt
COc1ccc2[nH]c(C)c(-c3csc(N)n3)c2c1 | -4 | -5 | nt | -16 | -8 | 12 | nt | nt | nt | nt | nt | nt
O=C(c1ccc(-c2nc3ccccc3s2)s1)N1CCOCC1 | 96* | 94* | 88* | 97* | nt | nt | 88* | 91* | 97* | 101* | 96* | 69*
CC1=NN(C(N)=S)C(=O)C1N=Nc1ccc(S(N)(=O)=O)cc1 (configuration not stated) | 28 | 12 | nt | 51* | 24 | 0 | nt | 23 | 22 | 70* | 74* | 57*
Cc1nc(-c2ccccc2)sc1C(=O)NN | -5 | -5 | 15 | -2 | 1 | -2 | 14 | nt | nt | nt | nt | nt
CNC(=O)/C(=C\c1ccc2c(c1)OCO2)NC(=O)c1ccc(Br)cc1 | 0 | -5 | 17 | -9 | 6 | 8 | nt | nt | nt | nt | nt | nt
CCCCCN1C=CC(=C2C(=O)c3ccccc3C2=O)C=C1 | 97* | 96* | 94* | 96* | 24 | 96* | 94* | 94* | 96* | 100* | 96* | 46
O=C(NC1=NCCS1)c1cc2ccccc2o1 | 60* | 34 | 58* | 53* | 9 | 58* | 51* | 47 | 48 | 81* | 77* | 58*
